ELG1 genotox = inducers of genotoxicity in HEK293T ELG1-luciferase cells. HEK293T ELG1-luciferase reporter, luminescence, 16 h. Potency, µM (doses to about 46 µM), without a hit: at the top dose activity change, positive = activation, most hits filed as activators. actives 1.3% (n = 330,000); also: % of control where 0% means no effect; nearly all actives have a fitted effect of over 60% in size
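Reporter readout depends on ELG1 protein level, which increases with genetic stress. After 16 hr compound exposure at 37 °C, luciferase activity was quantified using ONE-Glo.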
Luc counter = blocks Kinase-Glo luciferase, a counter-screen artifact; Q27757; Kinase-Glo luciferase, ATP luminescence, 8 min; Potency, µM (doses to about 38.3 µM), inactives show at the highest dose activity change, negative = inhibition, most hits filed as inhibitors; actives 0.28% (n = 200,000); AID 1379; also: % is scaled to controls: 0 for no effect and ±100 for the full control effect; nearly all actives have a fitted effect of over 60% in size
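Inhibition of Kinase-Glo luciferase light generation was assessed at 10 uM ATP in pH 7.2 imidazole buffer, with luminescence measured after eight minutes at ambient temperature.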
NPC1 prom act = activates the NPC1 promoter; AID 485313; Huh7 NPC1 promoter luciferase reporter, 24 h; actives 2.4% (n = 320,000); Potency, µM (series often up to 9.22 µM), for inactives: at the top dose activation, actives largely listed as activators; also: % of control where 0% means no effect; nearly all actives have a fitted effect of over 60% in size
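NPC1 promoter–luciferase Huh7 cells; 24 h compound; luminescence.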
FLuc modulator = inhibits or activates purified firefly luciferase, miR-21 counter-screen. P08659. purified FLuc, Km substrates, luminescence inhibition. Potency, µM (doses to about 57.5 µM), for the others: at the top dose activity change, negative = inhibition, usual class: inhibitors. actives 6.9% (n = 360,000). AID 588342;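 also: plate controls were vehicle for no effect and reference inhibitor for full effect; nearly all actives have a fitted effect of over 55% in size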
Target sequence (P08659 whole entry, looked up): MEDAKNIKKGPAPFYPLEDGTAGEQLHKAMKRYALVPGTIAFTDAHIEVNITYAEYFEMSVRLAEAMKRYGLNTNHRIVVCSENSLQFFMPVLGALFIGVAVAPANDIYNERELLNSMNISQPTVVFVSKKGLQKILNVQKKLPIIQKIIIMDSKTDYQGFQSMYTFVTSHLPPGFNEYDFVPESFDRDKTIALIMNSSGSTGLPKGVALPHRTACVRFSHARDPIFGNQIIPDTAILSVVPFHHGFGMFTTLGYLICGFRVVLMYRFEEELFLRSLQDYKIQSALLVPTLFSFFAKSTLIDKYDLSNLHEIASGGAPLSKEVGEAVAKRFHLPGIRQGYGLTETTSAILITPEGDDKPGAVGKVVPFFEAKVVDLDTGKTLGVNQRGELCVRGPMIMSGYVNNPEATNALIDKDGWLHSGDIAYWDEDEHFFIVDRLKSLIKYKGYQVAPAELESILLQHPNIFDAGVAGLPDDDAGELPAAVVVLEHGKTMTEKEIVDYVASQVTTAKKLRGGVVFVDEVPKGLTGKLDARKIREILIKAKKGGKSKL
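Biochemical qHTS of compounds, final roughly 60 µM downward over six points, against 10 nM purified firefly luciferase using Km concentrations of substrates (10 uM D-luciferin, 10 uM ATP) in Tris acetate pH 7.5 buffer; luminescence output.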
Rab9 promoter act = activates the Rab9 promoter | Potency, µM (titrated, usually from 9.22 µM), for inactives: at the top dose activation, negative = inhibition, hits mostly activators | Huh7 Rab9 promoter-luciferase reporter, luminescence, 24 h | actives 2.8% (n = 320,000); also: % of control where 0% means no effect; nearly all actives have a fitted effect of over 60% in size
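Stable Rab9-luc Huh7, 1500 cells/well, 2 h settle; cmpd in DMSO, 24 h, 37 °C/5% CO2; luciferase reagent 10 min RT; luminescence.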
SMN2 splice up = enhancers of SMN2 splice variant expression; actives 2.8% (n = 210,000); Potency, µM (top dose mostly 46.1 µM), for the others: top-dose activity change, positive = activation, most hits filed as activators; HEK293 SMN2-luciferase splicing reporter, luminescence, 30-36 h; also: % of control where 0% means no effect; nearly all actives have a fitted effect of over 55% in size
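qHTS luciferase splicing reporter: luminescence rises when SMN2 exon 7 is included in transfected HEK293 cells. Compound exposure lasted 30-36 h at 37C, with 4.5 mM final sodium butyrate as control, followed by a ONE-Glo read.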
Numbers without * were called inactive; ? = inconclusive; nt = no result shown; ! = repeats disagree; [ ] = remark or other dose. Shown are actives, neighbours in structure and some others; about 7.4% of the full set was active somewhere. Calls follow the shape of the dose curve; as a rule, active = well fitted curve in the direction sought with a large enough effect; inconclusive = small, poorly fitted or top-dose-only effect, or another doubt; inactive = no such curve, though single readings can be large; an effect the other way counts as inactive or inconclusive. Potency is read from the fitted curve at half-maximal effect.

SMILES	ELG1 genotox	Luc counter	NPC1 prom act	FLuc modulator	Rab9 promoter act	SMN2 splice up
COc1ccc(NC(=O)CCS(=O)(=O)c2nc(-c3cccs3)cc(C(F)(F)F)n2)cc1OC	nt	nt	nt	6%	nt	?
Cc1cccc(NC(=O)c2sc(-n3nc(C)c(Cc4ccc5c(c4)OCO5)c3C)nc2C)c1C	nt	nt	nt	-2%	nt	nt
COc1cc(OC)c(OC)cc1CNc1sc2c(c1C(=O)Nc1ccccc1OC)CCC2	nt	nt	nt	5%	nt	nt
COc1ccc(/C(C)=N\NC(=O)CSc2nnc(C)s2)cc1	4%	-1%	-1%	-17%	0%	1%
COc1cccc(-n2c(C)nc3c(cnn3-c3ccc(C)c(C)c3)c2=O)c1	nt	nt	nt	?	nt	-8%
CC(=O)N1c2ccccc2C(=O)C1N(C)c1ccc(C)cc1 (stereo not given)	2%	nt	-3%	-7%	13%	nt
CCc1cc2c(=O)n(CC(=O)NC3CCCCC3)cnc2s1	2%	nt	-1%	-1%	9%	nt
CCc1ccc(NC(=O)c2ccc3ncsc3c2)cc1	?	1%	1.4µM*	2.7µM*	3.5µM*	8.9µM*
O=C(/C=C/c1ccc(Cl)cc1Cl)NC(=S)Nc1ccc(CN2CCOCC2)cc1	-1%	4%	-1%	-2%	7%	-23%
Cc1cc(=O)n2[nH]c(NCc3ccc(F)cc3)nc2n1	nt	nt	nt	-11%	nt	8%
COc1ccc(Cl)cc1NC(=O)CSc1nnc2[nH]c(=O)cc(-c3ccccc3)n12	nt	nt	nt	1.2µM*	nt	nt
O=C(CSc1nccn1Cc1ccco1)Nc1cccc(F)c1	9%	nt	17%	-4%	26%	nt
CCOC(=O)c1[nH]c(C)c(C(=O)c2ccc(C)cc2)c1C	21µM*	0%	-9%	?	-10%	4%
O=C(NCc1ccccc1Cl)c1ccc2c(c1)NC(=O)C(CS(=O)(=O)Cc1ccc(Cl)cc1)N2 (stereo not given)	nt	nt	nt	-1%	nt	nt
O=C(Nc1ccccc1C(=O)NCC1CCCO1)c1ccccc1 (stereo not given)	0%	-1%	-4%	-12%	-7%	4%
Cc1cc(-c2ccc(N=Nc3ccc4c(S(=O)(=O)O)cc(S(=O)(=O)O)c(N)c4c3O)c(C)c2)ccc1N=Nc1ccc2c(S(=O)(=O)O)cc(S(=O)(=O)O)c(N)c2c1O	nt	10µM*	nt	nt	nt	nt
CN1N=C2c3ccccc3CCCC2C1c1ccc(F)cc1 (stereo not given)	?	nt	17%	12µM*	26%	nt
COc1ccc(-c2cn(Cc3ccc(C(=O)c4ccccc4)cc3)nn2)cc1	18µM*	nt	?	11µM*	?	nt
CC(C)c1ccc(N=Cc2c(O)c3ccccc3oc2=O)cc1	18%	nt	-6%	0.38µM*	2%	nt
COc1ccc(C2CC(c3ccncc3)=NN2c2ccc(S(N)(=O)=O)cc2)cc1 (stereo not given)	21µM*	nt	nt	nt	nt	nt
O=C(COc1cccc2cccnc12)Nc1cccc(S(=O)(=O)N2CCCC2)c1	-2%	nt	-1%	-14%	-7%	nt
CCN(C(=O)c1ccc2c(c1)N(Cc1cccc(Cl)c1)C(=O)c1ccccc1S2=O)c1ccccc1 (stereo not given)	nt	nt	nt	-1%	nt	nt
O=C(CCN1CCCC1Cc1ccccc1)c1ccc2c(c1)OCCO2 (stereo not given)	nt	3%	nt	-13%	nt	-1%
CCCc1ccc(C(=O)O/N=C(\N)c2ccccn2)cc1	0.41µM*	nt	-20%	0.067µM*	-22%	nt
Cc1ccc(NC(=O)c2ccco2)c(NC(=O)c2ccccc2)c1	-1%	nt	-2%	0%	5%	nt
SMILES	ELG1 genotox	Luc counter	NPC1 prom act	FLuc modulator	Rab9 promoter act	SMN2 splice up
O=C(Nc1ccc2c(c1)C(=O)NC2=O)c1ccc2ncsc2c1	?	3%	?	?	?	11µM*
CCc1ccc(NC(=O)Cn2c(=O)n(-c3ccc(OC)cc3)c(=O)c3ccc(C(=O)NCc4ccc(C)cc4)cc32)cc1	nt	nt	nt	2%	nt	8%
CC(=O)c1cnc2nc(SCc3ccc(C)cc3)nn2c1C	0%	nt	-3%	-7%	4%	nt
COc1ccccc1CNS(=O)(=O)c1ccc2c(c1)NC(=O)C(C)C(=O)N2 (stereo not given)	nt	nt	nt	-9%	nt	nt
O=C1NN(c2ccc(Cl)cc2)C(=O)/C1=C\c1ccc(-c2cccc(C(=O)O)c2)o1	15%	1%	7%	17µM*	14%	26%
COc1cc(/C=C(\C#N)C(=O)N2CCCCC2)ccc1O	4%	nt	2%	-7%	-3%	nt
Cc1ccc(Nc2cc(C)c3ccc(O)cc3n2)cc1C	13%	nt	3%	17µM*	1%	nt
CC1CCN(S(=O)(=O)c2ccc3nc(NCc4ccccc4)ccc3c2)CC1	nt	nt	nt	-12%	nt	nt
Cc1cc(C(=O)Nc2ccc3c(c2)OCCO3)ccc1[N+](=O)[O-]	0.52µM*	nt	0.71µM*	0.76µM*	?	nt
Cc1ccc(-c2cc(N)nc(-c3ccccc3)c2)cc1	?	nt	24%	13µM*	21%	nt
NS(=O)(=O)c1ccc2nc(NC(=O)c3ccc4ncsc4c3)sc2c1	8%	nt	22%	2.4µM*	21%	nt
COc1ccc(C2C(=O)c3ccccc3C2=O)c(OC)c1	1%	4%	2%	-1%	-3%	-4%
Cc1ccc(OCC(=O)Nc2ccc3c(c2)CCC3)c([N+](=O)[O-])n1	?	0%	24%	27µM*	23%	17%
O=C1c2ccccc2-c2nc3ccccc3cc21	?	nt	3.5µM*	2.1µM*	5µM*	nt
Cc1ccc2c(CC(=O)Nc3sccc3C(N)=O)coc2c1	?	-2%	2µM*	11µM*	2.8µM*	?
Cc1cc(C)c(C#N)c(SCc2ccc(F)cc2)n1	-3%	-2%	-9%	-4%	?	-4%
CC(C)CCNC(=O)c1ccc(NC(=O)N2CCCCc3ccccc32)cc1	nt	nt	nt	1%	nt	-9%
CC(C)C(=O)Nc1cccc(-c2cn3ccsc3n2)c1	?	3%	13%	15µM*	29%	23%
COc1ccccc1/C=C/C(=O)NC(=S)Nc1ccccn1	23µM*	nt	?	11µM*	14%	nt
Nc1nc(Nc2cccc(F)c2)nc2ccccc12	?	-16%	1.3µM*	5.4µM*	2.2µM*	?
NC(=O)c1cc([N+](=O)[O-])ccc1NCc1cccc2ccccc12	4%	nt	-3%	-12%	-3%	nt
Cn1nc(C(=O)OCC(=O)c2ccc[nH]2)c2ccccc2c1=O	2%	0%	-2%	-1%	-2%	6%
CNC(=S)N/N=C/c1ccc(-c2cccc(C(=O)O)c2)o1	?	nt	2.2µM*	6.7µM*	2.8µM*	nt
Cc1ccc(NC(=O)CN2CCCCCC2)c(Br)c1	?	0%	4µM*	12µM*	4µM*	11%

Screening data from PubChem.
